TMEM16A inh = blocks the mouse calcium-activated chloride channel TMEM16A. normalized B-score (activity score, 25-100; higher = stronger inhibition) at 10 µM. HEK293 TMEM16A/YFP iodide influx fluorescence, ionomycin. AID 588511. 1.2% of 310,000 active. Q8BHY3;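 active means ratio plate-corrected score three or more library SD toward inhibition, starting fluorescence score within five deviations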;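 further: score derived from kinetic fluorescence span divided by baseline fluorescence per well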
ANO1 activ = activates or potentiates the mouse TMEM16A chloride channel | Q8BHY3 | HEK293 TMEM16A/YFP-H148Q/I152L, iodide quench fluorescence; active compounds read low | B-score at 10 µM | 0.3% of 340,000 active | AID 623877;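 active means fluorescence-ratio B-score plate-corrected deviation score at least 3 library SD below zero, with starting fluorescence score within 5 deviations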;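 further: channel opened by trigger with iodide after compound preincubation; score built on the fluorescence ratio of max minus min over baseline; more negative score means more quench and so TMEM16A activation or potentiation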
CHT PAM = allosterically activates the human high affinity choline transporter. AID 488977. 0.49% of 310,000 active. B-score at 10 µM. CHT-expressing cells, membrane potential dye, choline EC20; active compounds read high; LV-AA mutant CHT in HEK293 cells;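 active means initial fluorescence not abnormally high and integrated response B-score, plate-corrected, over 3 SD above library mean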
CHT inh = human CHT choline transport inhibition | Q9GZV3 | CHT-expressing cells, membrane potential dye, choline response; active compounds read low | B-score at 10 µM | 0.86% of 310,000 active;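 active means B-score over 3 SD under the library average, and starting fluorescence ratio not unusually high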;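 further: choline stimulus applied at its EC90 after an EC20 pre-addition; B-score computed on integrated fluorescence ratio after choline addition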
CHT activ conf = confirmation of human choline transporter (CHT) activators | CHT-expressing cells, membrane potential dye fluorescence (FDSS); % of choline EC20–EC90 response window; HEK293 expressing CHT LV-AA mutant; choline added at its EC20 | activation, % at 10 µM | 91% of 2,500 active | shares compounds with CHT PAM;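 active means primary screen active, with duplicate mean activation above negative control mean plus 3 SD, cut at about 11% in these data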
HEK293 MP dye = activity in parental HEK293 cells lacking CHT | shares compounds with CHT PAM | membrane potential dye fluorescence (FDSS); measured after EC20 choline addition | ratio readout change at 10 µM, hits read low | 62% of 2,500 active | AID 623908;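 active means duplicate-averaged ratio beyond 3 SD from buffer wells, up or down, though filed actives are nearly all decreases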
Starred values were filed as active, the others as inactive; i = inactive; / = not tested or not shown. Hits are enriched below; roughly 2.3% of the tested compounds scored in any of these assays.

SMILES | TMEM16A inh | ANO1 activ | CHT PAM | CHT inh | CHT activ conf | HEK293 MP dye
Cc1ccc(-c2cc[n+](Cc3ccccc3)cc2)cc1 | i | i | 6.7* | i | 58* | -42*
Cc1[nH]c2ccccc2c1/C=N/Nc1ccc([N+](=O)[O-])cc1 | i | i | i | i | 17* | i
C=CCNC(=O)CSc1nc2ccccc2c(=O)n1CCc1ccc(OC)c(OC)c1 | i | i | i | i | / | /
Cc1[nH]c2ccc3ncccc3c2c1C | i | i | 6.8* | i | 30* | -65*
Cn1ccnc1-c1nc2ccccc2[nH]c1=O | i | i | 7.1* | i | 63* | -55*
CCOC(=O)c1cnc2ccc(C(=O)OC)cc2c1Nc1cccc(C(=O)O)c1 | i | i | 11* | i | 75* | -74*
Cc1ccnc2nc(C(=O)Nc3nccs3)nn12 | i | i | i | i | 40* | i
O=C(COc1ccccc1/C=C1/NC(=O)NC1=O)Nc1ccccc1 | i | i | i | i | / | /
O=C(CCC(=O)c1cccs1)Nc1ncccc1O | i | i | i | i | / | /
CO/N=C/C(c1ncc(C(F)(F)F)cc1Cl)S(=O)(=O)c1ccccc1 (stereo not given) | i | i | i | i | / | /
Cc1cc(C(=O)CSc2nc(N)cc(=O)[nH]2)c(C)n1CC1CCCO1 (stereo not given) | / | i | / | / | / | /
COc1ccc(-c2cc(C(=O)NNC(=O)c3csc(N4CCOCC4)n3)c3ccccc3n2)cc1OC | i | i | 7.3* | i | 11* | i
CN(C)c1ccc(-c2n(C)c3ccccc3[n+]2C)cc1 | i | i | 8.3* | i | 64* | -51*
COc1ccc(N2CCN(C(CNC(=O)COc3ccccc3)c3ccco3)CC2)cc1 (stereo not given) | i | i | 7.1* | i | 11* | i
Cc1cc(C)n2nc(C(=O)Nc3ccc(S(=O)(=O)N(C)C)cc3)nc2n1 | i | i | 8.2* | i | 60* | -56*
COc1ccc(C)cc1NC(=O)CNc1ccccc1CN(C)C1CCCCC1 | i | i | 6.4* | i | 22* | i
O=C(NCCCN1CCOCC1)c1ccc(NS(=O)(=O)c2cccc([N+](=O)[O-])c2)cc1 | i | i | i | i | / | /
COC(=O)C1=C(C)NC(=O)/C1=C\c1cc(C)n(-c2ccccc2C)c1C | i | i | i | i | / | /
CCOC(=O)c1c(NC(=O)c2ccc(C)cc2)sc2c1CC(C)(C)NC2(C)C | i | / | i | i | / | /
CCCC(=O)OC1CC(C)N(C(=O)c2ccccc2)c2ccc(C)cc21 (stereo not given) | i | i | i | i | / | /
CCCC(c1nnnn1Cc1ccco1)N1CCN(c2cc(Cl)ccc2C)CC1 (stereo not given) | i | i | 6.7* | i | 35* | i
C#CCOc1ccc2ccccc2c1/C=C(/C#N)c1ccc(C(=O)O)cc1 | i | i | i | i | / | /
CC(C)CC(COCc1ccc(F)cc1)N1CCN(C(=O)c2cccc(C(F)(F)F)c2)CCC1=O (stereo not given) | i | i | i | i | / | /
CCN(CC(=O)NCc1cccs1)S(=O)(=O)c1ccccc1Cl | i | i | i | i | / | /
CCN(CC)S(=O)(=O)c1ccc2c(c1)c(=O)c(C(=O)NCCN(C)CCc1ccccc1)cn2C | i | i | i | i | / | /
SMILES | TMEM16A inh | ANO1 activ | CHT PAM | CHT inh | CHT activ conf | HEK293 MP dye
C/C(=N\NC(=O)c1c(C)nc2ccccn12)c1ccco1 | i | i | 10* | i | 15* | i
Cc1ccc(N/C(N)=N/c2nc(CSc3nnc(C)s3)cc(=O)[nH]2)c(C)c1 | i | i | 6.9* | i | 24* | i
COC(=O)CCCC1=CC2=C(c3ccccc3)C(=O)C(C)(OC(=O)C3CCCC3)C(=O)C2=CN1C1CCCC1 (stereo not given) | i | i | 11* | i | 36* | i
CC(C)(C)OC(=O)N1Cc2ccccc2C[C@H]1C(=O)NC1CCCC1 | i | i | i | i | 2 | i
CC(=O)C[C@H](O)CC(=O)[C@@H]1OC(=O)CCCCCCCCc2ccccc21 | / | i | / | / | / | /
COc1ccc(Cl)cc1C(=O)Nc1ccncc1 | i | i | i | i | 60* | -42*
CC(OC(=O)C1CC1)C(=O)Nc1ncc(Cl)cc1Cl (stereo not given) | / | i | / | / | / | /
O=C(CN1CCN(CC(=O)Nc2ccccc2Cl)CC1)NCC1(N2CCOCC2)CCCCC1 | / | i | / | / | / | /
CCCCn1c(=N)n(CC(O)COc2ccccc2)c2ccccc21 (stereo not given) | i | i | i | i | 36* | i
CCOC(=O)C1(Cc2cccc(OC)c2)CCN(Cc2cccc3cnccc23)CC1 | i | i | i | i | 22* | i
Cc1ccc(NC(=O)c2ccccc2SCC(=O)N2CCCC2)cc1S(=O)(=O)N(C)C | i | i | i | i | / | /
COC(=O)/C(=N/Nc1ccccc1)N1CCCc2ccccc21 | i | i | i | i | / | /
CC(OC(=O)c1snc(C(=O)NC2CCCCC2)c1N)C(=O)NC(C)(C)C (stereo not given) | i | i | i | i | / | /
Nc1ccc(Br)c[n+]1Cc1cccc2cccnc12 | i | i | i | i | 34* | -46*
C(=N\n1cnnc1)/c1ccc2ncccc2c1 | i | i | 8* | i | 67* | -80*
CCN(CC)c1ccc(C(=O)NNC(=O)CCNC(=O)c2ccccc2)cc1 | / | i | / | / | / | /
Cc1ccc(C)c(S(=O)(=O)NCCC(=O)N2CCCC(C(N)=O)C2)c1 (stereo not given) | / | i | / | / | / | /
CCN1CCN(C(=O)C(=O)c2cn(CC(=O)N(CC)CC)c3ccccc23)CC1 | i | i | i | i | 44* | i
COCCN(CC(=O)Nc1cccc(C)c1C)C(=O)Cc1ccsc1 | / | i | / | / | / | /
CC(=O)Nc1ccc(C(=O)CN2C(=O)NC3(CCCc4ccccc43)C2=O)c(F)c1 (stereo not given) | / | i | / | / | / | /
CCOC(=O)C1(CC2CC2)CCN(Cc2cn[nH]c2-c2cccc(F)c2)CC1 | i | i | i | i | 22* | i
Cc1ccccc1N1CCN(Cc2c(C#N)c3ccccc3n2C)CC1 | i | i | i | i | / | /
Cc1nnc2c(N3CCN(CCO)CC3)nc3ccccc3n12 | i | i | i | i | 52* | -50*
Cc1c(NS(=O)(=O)c2cccc(C(=O)NCc3cccc(Cl)c3)c2)c(=O)n(-c2ccccc2)n1C | / | i | / | / | / | /
CCN1CCN(C(=O)C2=CC(c3ccc(OC)cc3)=NS(=O)(=O)N2C)CC1 | i | i | i | i | / | /
O=C(C1CC1)N1CCN(c2ccnc3cc(Cl)ccc23)CC1 | i | i | 7.3* | i | 65* | -67*
C=CCNc1nc(C(=O)OCC(=O)NCc2cccc(Cl)c2)cs1 | / | i | / | / | / | /
